Results as given in the supplement of paper PMC13094657.
± gives the standard deviation of the averaged measurements.

Tests used:
MDA-MB-231 [1] = assay: cell viability relative to vehicle unstimulated control (fraction); higher = more viable cells; settings: pre-treatment time: 18 h then 24 h IFNg/TNF
MDA-MB-231 [2] = assay: kynurenine production, fold change vs DMSO IFNg/TNF control; higher = more kynurenine produced (less inhibition); settings: pre-treatment time: 18 h then 24 h IFNg/TNF
Method in brief: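 After trichloroacetic acid and p-dimethylaminobenzaldehyde treatment, supernatants were read at 492 nm, with 0–100 μM standards. These came from MDA-MB-231 cells (7 × 10^4/well, 96-well plates) pre-treated 18 h with natural products in 0.1% DMSO and then exposed 24 h to IFNγ (1 U/ml) and TNF (6.25 ng/ml) at 37°C. Values for kynurenine production are fold changes over same-plate cytokine-stimulated vehicle wells, averaged over duplicate plates in the first screening round.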
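Wherever cell viability relative to vehicle unstimulated control is given: viability of the cells left after supernatant collection, read with Deep Blue dye added for 4 h, as absorbance at 570 nm minus 600 nm.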

Structure (SMILES)	cell viability (MDA-MB-231 [1])	kynurenine production (MDA-MB-231 [2])
O=C(O)c1ccc(=O)[nH]c1 [6-hydroxypyridine-3-carboxylic acid] (compound dose: 10 uM)	0.99 ± 0.039	0.821 ± 0.09
CN1[C@@H]2CC[C@H]1C[C@H](O)C2 [Pseudotropine] (compound dose: 10 uM)	1.052 ± 0.0024	1.14 ± 0.4
CC(=O)OC(C)(C)/C=C/C(=O)[C@](C)(O)[C@H]1[C@H](O)C[C@@]2(C)[C@@H]3CC=C4[C@H](C[C@H](O)C(=O)C4(C)C)[C@]3(C)C(=O)C[C@]12C [Cucurbitacin B] (compound dose: 10 uM)	0.396 ± 0.061	0.189 ± 0.096
C[C@@H]1CC[C@@]2(OC1)O[C@H]1C[C@H]3[C@@H]4CC=C5C[C@@H](O[C@@H]6O[C@H](CO)[C@@H](O[C@@H]7O[C@@H](C)[C@H](O[C@@H]8O[C@@H](C)[C@H](O)[C@@H](O)[C@H]8O)[C@@H](O)[C@H]7O)[C@H](O)[C@H]6O[C@@H]6O[C@@H](C)[C@H](O)[C@@H](O)[C@H]6O)CC[C@]5(C)[C@H]4CC[C@]3(C)[C@H]1[C@@H]2C [Formosanin C] (compound dose: 10 uM)	-0.00547 ± 0.0077	0.125 ± 0.075
CC(C)[C@]12CC(=O)[C@H](C)[C@H]1C2 [α-Thujone] (compound dose: 10 uM)	1.05 ± 0.058	0.947 ± 0.21
C[C@@]1(C(=O)O)CC[C@]2(C)CC[C@]3(C)C4=CC(=O)c5c(cc(O)c(O)c5C=O)[C@]4(C)CC[C@@]3(C)[C@@H]2C1 [Demethylzeylasteral] (compound dose: 10 uM)	0.786 ± 0.1	0.294 ± 0.022
